# The campaign covered roughly 220,000 compounds. About 530 (0.24%) were called active. What follows is part of a selection rich in actives, with near analogues and random picks from the rest. Results with a measured potency or affinity are listed apart. Unmarked numbers belong to inactive results. Rule as the data show it: active = inhibition above about 13%; inconclusive = no clear call, values can overlap the other calls; inactive = below that.
# Molecular target: Bifunctional protein GlmU (Mycobacterium tuberculosis (strain ATCC 25618 / H37Rv)) (UniProt P9WMN3)
# Assay: inhibition of mycobacterial GlmU enzyme – biochemical, glucosamine-1-phosphate acetyltransferase (AID 1376);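 also: 0% = complete reaction with vehicle and 100% = reaction without substrate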
# Details: M. tuberculosis GlmU acetyltransferase enzyme assay; stronger effect = higher value;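 tested at 30 µM in the primary screen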
# Bifunctional protein GlmU (Mycobacterium tuberculosis (strain ATCC 25618 / H37Rv)), sequence (P9WMN3 whole entry, looked up): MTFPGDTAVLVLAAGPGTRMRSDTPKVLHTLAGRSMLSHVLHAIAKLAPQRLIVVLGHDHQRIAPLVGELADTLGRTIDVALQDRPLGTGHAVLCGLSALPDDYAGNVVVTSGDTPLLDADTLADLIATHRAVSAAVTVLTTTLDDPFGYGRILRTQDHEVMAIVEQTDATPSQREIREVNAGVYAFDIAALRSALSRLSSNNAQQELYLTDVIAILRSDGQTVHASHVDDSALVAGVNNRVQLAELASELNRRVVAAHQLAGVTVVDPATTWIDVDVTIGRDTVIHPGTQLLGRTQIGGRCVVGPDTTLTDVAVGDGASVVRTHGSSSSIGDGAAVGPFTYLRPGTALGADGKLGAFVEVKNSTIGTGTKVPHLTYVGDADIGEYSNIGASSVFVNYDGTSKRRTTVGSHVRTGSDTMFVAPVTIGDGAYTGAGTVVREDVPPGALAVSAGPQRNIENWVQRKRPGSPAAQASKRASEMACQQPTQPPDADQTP
row,SMILES,inhibition
1,Cc1cc(NC(=O)CCCn2nc([N+](=O)[O-])cc2C)no1,0.02%
2,Cc1ccc(/C=C2/NC(=O)N(Cc3ccccc3)C2=O)o1,-1.11%
3,O=C(CSc1nc2ccccc2n1CCc1ccccc1)N1CCOCC1,-3.44%
4,CCS(=O)(=O)Nc1ccc(-c2nc3cccnc3s2)cc1,0.1%
5,Cc1ccc(N2C(=O)CS/C2=C(\C(Cl)=C(Cl)Cl)[N+](=O)[O-])cc1,12.9% (active)
6,CNc1ccc(Br)cc(C(=O)/C=C/c2cccc(Cl)c2Cl)c1=O,13% (active)
7,O=C(O)C1Nc2c(O)cccc2C2C=CCC12 (stereo unspecified),33.7% (active)
8,COc1ccccc1CCc1nnc(CCC(=O)NC(C)Cc2ccsc2)o1 (stereo unspecified),1.67%
9,O=S(=O)(NCc1ccccc1)c1ccc(F)cc1Br,6.02%
10,Cc1c(-c2ccco2)[n+](=O)c2c(n1[O-])CCC2,14.9% (active)
11,Cc1nnc(SCc2nc3sc(C(=O)O)c(C)c3c(=O)[nH]2)s1,6.77%
12,C=CCOc1ccc(/C(O)=C2/C(=O)C(=O)N(CCCn3ccnc3)C2c2ccco2)cc1 (stereo unspecified),5.54%
13,O=C1S/C(=C\c2ccc(Cl)cc2)C(=O)N1CCn1cnnn1,-3.11%
14,O=C(/C=C/c1ccco1)Nc1ccccc1C(=O)O,15% (active)
15,CCOc1ccccc1-c1c2cc(O)c(=O)cc-2oc2cc(O)c(O)cc12,-3.1%
16,CC1(C)OC(=O)C(=Cc2ccc(-c3ccc(S(N)(=O)=O)cc3)o2)C(=O)O1,-2.03%
17,O=C1C=C(N2CCOCC2)C2(CCCCC2)O1,-4.46%
18,Cc1cccc(Oc2ccc(NC(=O)c3ccccc3C(=O)O)cc2)c1,1.43%
19,CC(C)(Oc1ccc(CCNC(=O)c2ccc(-c3ccc(Cl)cc3)o2)cc1)C(=O)O,8.95%
20,COc1ccc(C2C(C(C)=O)=C(O)C(=O)N2c2cccnc2)cc1OC (stereo unspecified),1.89%
21,CC(=O)c1cccc(NC(=O)N2CCC(c3nnc(SCC(N)=O)n3C)CC2)c1,12.8% (active)

row,SMILES,inhibition
1,CSc1ccc(/C=N/Nc2cccc(C(=O)O)c2)cc1,35.4% (active)
2,CCc1nnc2n1N=C(c1ccc([N+](=O)[O-])cc1)CS2,-0.05%
3,O=C(CCC(=O)OC(C(=O)c1ccccc1)c1ccccc1)Nc1ccccc1 (stereo unspecified),-0.93%
4,O=C(O)Cn1nc(-c2ccc(F)cc2)oc1=O,-1.78%
5,O=C(NCc1ccccc1)c1ccc2c(=O)[nH]c3c(C(=O)NCC4CCCO4)sc(=S)n3c2c1 (stereo unspecified),4.19%
6,CC(NC(=O)c1ccco1)C(=O)OCc1cccc(Cl)c1 (stereo unspecified),2.75%
7,O=C(CCn1c(=O)[nH]c2ccccc2c1=O)N1CC=C(c2ccccc2)CC1,1.07%
8,CCCc1ccc(C(=O)NC(=O)c2ccccc2O)cc1,2.73%
9,CC1CCN(CCc2nc3cc(NC(=O)Nc4ccccc4)ccc3n2C)CC1,-2.61%
10,O=C(c1ccc(O)cc1)c1ccc(C(=O)O)c(C(=O)O)c1,12.8% (active)
11,O=C(O)c1ccc2c(c1)N(Cc1ccccc1)C(=O)c1ccccc1S2,-0.29%
12,O=C(CC(NC(=O)c1ccccc1Cl)c1ccccc1)NC1=NCCS1 (stereo unspecified),2.83%
13,Cc1ccc([N+](=O)[O-])cc1N=Nc1c(-c2ccc([N+](=O)[O-])cc2)[nH]n(C(N)=S)c1=O,0.14%
14,O=C(O)c1cccc2c1C(=O)c1ccccc1C2=O,-4.06%
15,Oc1cccc(C(=S)N2CCCCC2)c1,-2.56%
16,O=C(CSc1nnc(-c2ccncc2)o1)NC1C2CC3CC(C2)CC1C3 (stereo unspecified),1.35%
17,O=C(O)/C=C/c1ccc(O)c(O)c1,5.24%
18,Cc1ccc(N2NC(=O)/C(=C/c3ccc(-c4ccc(Cl)c(C(=O)O)c4)o3)C2=O)cc1,7.4%
19,CCN(CC)S(=O)(=O)c1ccc2nc(CCl)[nH]c2c1,-0.14%
20,Cc1ccc(NS(=O)(=O)c2ccc(C3CCCCC3)cc2)cc1,-5.89%
21,CC(=O)Nc1ccc(NC(=O)CCCSc2nc3ccccc3[nH]2)cc1,-7.79%

row,SMILES,inhibition
1,COc1cccc2sc(NNC(=O)C3COc4ccccc4O3)nc12 (stereo unspecified),6.49%
2,Cc1ccc(Sc2cc(NCCCO)c([N+](=O)[O-])c3nonc23)cc1,-0.69%
3,COC(=O)c1cc(C#N)c(Oc2ccccc2)nc1C,0.33%
4,O=c1[nH]c(CSc2ncc(C(F)(F)F)cc2Cl)nc2cc(C(F)(F)F)ccc12,-1.09%
5,Cc1nccn1CCCN1C(=O)OC2(CCCCC2)C1(C)O (stereo unspecified),-0.12%
6,Nc1ncc(N=Nc2cc(C(=O)O)ccc2Cl)s1,13.8% (active)
7,O=C(CCCOc1ccc(Cl)cc1Cl)NCc1ccncc1,2.06%
8,O=C(CN1CCC(NC(=O)Cc2ccccc2)CC1)Nc1cccc2ccccc12,4.11%
9,CN(C)CCCOC(=O)c1cc2ccccc2o1,-2.64%
10,Cc1cc(C=C2C(=O)c3ccccc3C2=O)c(C)n1-c1cccc(C(=O)O)c1,7.28%
11,O=C1c2ccccc2S(=O)(=O)c2cc(C(=O)N3CCN(C(=O)c4ccccc4)CC3)ccc21,-2.8%
12,CS(=O)(=O)N1CCC(C(=O)N2CCN(Cc3ccccc3)CC2)CC1,0.44%
13,Cc1cc(NC(=O)Cc2ccccc2)c2ccccc2n1,-0.11%
14,COc1cc(-c2ccc(Nc3ccccc3C(=O)O)c(OC)c2)ccc1Nc1ccccc1C(=O)O,27.4% (active)
15,CS(=O)(=O)N1CCC(C(=O)Nc2ccc(C(F)(F)F)cc2)CC1,-0.68%
16,N#Cc1c(Nc2ccc(Cl)cc2)s[nH]c1=O,4.63%
17,O=C(/C=C/c1ccc(O)c(O)c1)OCCc1ccccc1,-2.12%
18,CNc1cc(Cl)c2nonc2c1[N+](=O)[O-],11.9%
19,Cc1csc(NC(=O)c2sc3nc(-c4cccs4)ccc3c2N)n1,0.71%
